Results filed as inconclusive are left out. Active and inactive are the calls of the source. The call rests on the fitted dose curve; in most records, active means well fitted cell-killing curve with a large enough effect in the repeat runs; inconclusive means weak or mixed curves, or effect the other way; inactive means flat fitted curve, though single readings scatter.
On the % scale 0 is the no-effect control and ±100 the full control effect; potency means the concentration at half of the fitted maximal effect.

This assay in a line: qHTS RealTime-Glo MT Cell Viability Assay in HepG2 cells - 40 hour (AID 1224870). Further: nearly all actives have a fitted effect of over 50% in size. As to conditions: RealTime-Glo luminescence; series mostly up to 76.8 µM; activity change, negative = cytotoxic: at the top concentration. The source says: National Center for Advancing Translational Sciences [NCATS]
NIH Chemical Genomics Center [NCGC]
U.S. Environmental Protection Agency [EPA]
National Institutes of Environmental Health Sciences [NIEHS]
National Toxicology Program [NTP]
U.S. Food and Drug Administration [FDA]
Measure of cell viability is critical in the cell-base assay. Analysis of cell viability is necessary for the characterization of cell responses to cytotoxic drugs and environmental stress. A RealTime-Glo MT Cell Viability Assay to monitor cell viability in real time of continues cell culture during 40 hours of compound treatment was used to screen Tox21 10K library compounds in HepG2 cells. The RealTime-Glo MT Cell Viability Assay is a nonlytic, homogeneous, bioluminescent method to measure cell viability in real time using a simple, plate-based method. The assay involves adding NanoLuc luciferase and a cell-permeant prosubstrate to cells in culture. Viable cells reduce the proprietary prosubstrate to generate a substrate for NanoLuc luciferase. This substrate diffuses from cells into the surrounding culture medium, where it is rapidly used by the NanoLuc Enzyme to produce a luminescent signal. The signal correlates with the number of viable cells, making the assay well suited for cytotoxicity studies.
Tox21 Assay Protocol Summary:
The mixture of HepG2 cell suspension and reagents were dispensed at 600cells/6 ul/well in 1536-well tissue culture treated black solid bottom plates using a Multidrop dispenser. After the assay plates were incubated at a 37 C/5% CO2 incubator for 5 hours, 23 nL of compounds dissolved in DMSO, positive and negative controls was transferred to the assay plate by a pintool work station. The plates were incubated at 37 C for 40 hours. The luminescence intensity were measured at 0h, 8h, 16h, 24h, 32h and 40h time points using ViewLux plate reader during compound treatment.
Background: Quantitative high-throughput screening tests each substance at several concentrations.
Regarding `Brc1cc(Br)c(Oc2cc(Br)c(Br)cc2Br)cc1Br`, the “activity change, negative = cytotoxic” value is 2.37% [at 35.3 µM] (inactive).
On the same count and under the same terms, as for `C1COC1`, the figure is 0.73% (inactive).
Take `CC1CC(C)C(=O)C1=O` (stereo not given): the “activity change, negative = cytotoxic” value is -1.4% (inactive).
For the molecule `CC(=O)Nc1ccc(C)cc1C`, the “activity change, negative = cytotoxic” value is 0.8% (inactive).
`CC(=O)OCC[N+](C)(C)C`: the “activity change, negative = cytotoxic” value is 4.82% [at 35.3 µM] (inactive).
The same measure, in the same setting: as for `C[C@@]12CCC[C@H]1[C@@H]1CC[C@H]3C[C@@H](O)CC[C@]3(C)[C@H]1CC2`, the figure is -13.2% [at 35.3 µM] (inactive).
With `C=C1CCC2CC1C2(C)C` (stereo not given), the “activity change, negative = cytotoxic” value is -0.794% (inactive).
The same measure, in the same setting: in the case of `CC(C)Nc1cccnc1N1CCN(C(=O)c2cc3cc(NS(C)(=O)=O)ccc3[nH]2)CC1` it was -4.1% [at 35.3 µM] (inactive); in that of `O=C1c2ccccc2C(=O)C1c1ccc(Br)cc1`, 0.943% [at 35.3 µM] (inactive).
With `C=C1C[C@@]23CC[C@H]4[C@@](C)(CCC[C@@]4(C)C(=O)O[C@@H]4O[C@H](CO)[C@@H](O)[C@H](O)[C@H]4O)[C@@H]2CC[C@]1(O[C@@H]1O[C@H](CO)[C@@H](O)[C@H](O[C@@H]2O[C@H](CO)[C@@H](O)[C@H](O)[C@H]2O)[C@H]1O[C@@H]1O[C@H](CO)[C@@H](O)[C@H](O)[C@H]1O)C3`, the “activity change, negative = cytotoxic” value was -6.1% (inactive).
Take `CCOC(=O)c1ccc(O)c(O)c1`: the “activity change, negative = cytotoxic” value was 0.0859% [at 35.3 µM] (inactive).
Turning to `CCOC(=O)[C@H](CCc1ccccc1)N[C@@H](C)C(=O)N(CC(=O)O)C1Cc2ccccc2C1`, the “activity change, negative = cytotoxic” value was -5.03% [at 35.3 µM] (inactive).
`C[C@]1(Cn2ccnn2)[C@H](C(=O)O)N2C(=O)C[C@H]2S1(=O)=O`: the “activity change, negative = cytotoxic” value is -0.934% [at 35.3 µM] (inactive).
With `CCCCC(CC)CN` (stereo not given), the “activity change, negative = cytotoxic” value is 1.24% (inactive).
With `COc1cc(C(=O)NC2CCN(C)CC2)ccc1Nc1ncc2c(n1)N(C1CCCC1)CC(F)(F)C(=O)N2C`, the Potency is 44.9 µM (active).
In the case of `Nc1cccc2c1CN(C1CCC(=O)NC1=O)C2=O` (stereo not given), the “activity change, negative = cytotoxic” value is -1.04% [at 35.3 µM] (inactive).
For `C=CCc1ccccc1OCC(O)CNC(C)C` (stereo not given), the “activity change, negative = cytotoxic” value was -1.63% [at 35.3 µM] (inactive).
For the molecule `C[C@@H](O[C@H]1OCCN(Cc2n[nH]c(=O)[nH]2)[C@H]1c1ccc(F)cc1)c1cc(C(F)(F)F)cc(C(F)(F)F)c1`, the Potency was 21.3 µM (active).
For `CC(CN(C)C)C(C)(O)Cc1ccc(Cl)cc1` (stereo not given), the “activity change, negative = cytotoxic” value was -8.78% [at 35.3 µM] (inactive).
Still for that read-out and setting: in the case of `O=C1c2ccccc2C(=O)C1c1nc2ccccc2c(Br)c1O` it was -6.59% (inactive); in that of `O=C(O)C[C@H](NC(=O)OCc1ccccc1)C(=O)O`, -6.13% (inactive); in that of `Cc1ccccc1N=C(N)Nc1ccccc1C`, 2.52% (inactive).
As to `O=C(OCC(O)CO)c1ccccc1Nc1ccnc2cc(Cl)ccc12` (stereo not given), the “activity change, negative = cytotoxic” value is -13.2% [at 35.3 µM] (inactive).
On to `NC1[C@H]2CN(c3nc4c(cc3F)c(=O)c(C(=O)O)cn4-c3ccc(F)cc3F)C[C@@H]12` (stereo not given in full), for which the “activity change, negative = cytotoxic” value was -8.82% [at 35.3 µM] (inactive).
For `COC(=O)[C@H]1[C@H]2C[C@@H]3c4[nH]c5cc(OC)ccc5c4CCN3C[C@H]2C[C@@H](OC(=O)/C=C/c2ccc(O)c(OC)c2)[C@@H]1OC`, the “activity change, negative = cytotoxic” value was -14.5% [at 35.3 µM] (inactive).
The same measure, in the same setting: in the case of `Cc1cc(O)ccc1O` it was -5.22% (inactive); in that of `O=Cc1c2ccccc2c(Cl)c2ccccc12`, 0.183% [at 35.3 µM] (inactive).
As to `CN1CCCC(CC2c3ccccc3Sc3ccccc32)C1` (stereo not given), the Potency is 26.8 µM (active).
On to `OC[C@H]1O[C@@H](n2cnc3c(=S)nc[nH]c32)[C@H](O)[C@@H]1O`, for which the “activity change, negative = cytotoxic” value was 0.45% [at 35.3 µM] (inactive).
Still for that read-out and setting: in the case of `Cc1cc(C)cc(N)c1` it was -6.71% (inactive).
Take `CC(=O)OCCN(CCOC(C)=O)c1ccc(N=Nc2ccc([N+](=O)[O-])cc2C#N)cc1`: the “activity change, negative = cytotoxic” value was -0.799% (inactive).
With `CCOC(=O)OC(C)OC(=O)[C@@H]1N2C(=O)[C@@H](NC(=O)[C@H](N)c3ccccc3)[C@H]2SC1(C)C` (stereo not given in full), the “activity change, negative = cytotoxic” value is 1.25% [at 35.3 µM] (inactive).
The same measure, in the same setting: as for `CC1=C(Br)C(=O)C(Br)=C/C1=C(/c1ccccc1S(=O)(=O)O)c1cc(Br)c(O)c(Br)c1C`, the figure is -3.28% [at 35.3 µM] (inactive); as for `C=C1c2cccc(O)c2C(O)=C2C(=O)[C@]3(O)C(O)=C(C(N)=O)C(=O)[C@@H](N(C)C)[C@@H]3[C@@H](O)[C@H]12`, 3.76% [at 35.3 µM] (inactive).
On the same count and under the same terms, in the case of `CN1C(=O)OC(C)(C)C1=O` it was -6.35% (inactive).
Regarding `O=c1c(O)c(-c2ccc(O)cc2)oc2cc(O)cc(O)c12`, the Potency entry is “inactive”.
In the case of `O=C(/C=C/c1ccc(O)c(O)c1)O[C@@H]1C[C@@](OC(=O)/C=C/c2ccc(O)c(O)c2)(C(=O)O)C[C@@H](O)[C@@H]1O`, the “activity change, negative = cytotoxic” value was 3.56% [at 35.3 µM] (inactive).
As for `CC(CC1c2ccccc2CCc2ccccc21)CN(C)C` (stereo not given), the “activity change, negative = cytotoxic” value is -11% [at 35.3 µM] (inactive).
Still for that read-out and setting: in the case of `O=C(O)CCC(=O)C(=O)O` it was -1.6% (inactive); in that of `CC(CCC(=O)O)C(=O)O` (stereo not given), 6.55% (inactive).
